Measurements taken from PubChem BioAssay AID493194 (Broad Institute, 2011).
Measured potencies and affinities stand elsewhere. Records with an inconclusive call do not appear. Calls of active or inactive are those of the source.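 The calls were made as follows: active = a valid curve of falling signal whose half-effect concentration is at most ten times the top tested dose; inconclusive = flat curve at 30 to 70% inhibition, or poor fit; inactive = signal rise, flat within 30%, or potency beyond limit.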

What follows are compounds tested against Scavenger receptor class B member 1 (Mus musculus) (UniProt Q61009) (assay: mouse SR-BI DiI-HDL uptake blockers – ldlA[mSR-BI] cells, fluorescence, cherry pick, dose response (AID 493194;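 also: CHO cells lacking LDL receptor and overexpressing mouse SR-BI; cellular uptake of fluorescently labeled HDL measured as cell fluorescence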)). Conditions: CHO ldlA[mSR-BI] DiI-HDL uptake fluorescence, 3 h; series mostly up to 35 µM.
Scavenger receptor class B member 1 (Mus musculus), sequence (Q61009 whole entry, looked up): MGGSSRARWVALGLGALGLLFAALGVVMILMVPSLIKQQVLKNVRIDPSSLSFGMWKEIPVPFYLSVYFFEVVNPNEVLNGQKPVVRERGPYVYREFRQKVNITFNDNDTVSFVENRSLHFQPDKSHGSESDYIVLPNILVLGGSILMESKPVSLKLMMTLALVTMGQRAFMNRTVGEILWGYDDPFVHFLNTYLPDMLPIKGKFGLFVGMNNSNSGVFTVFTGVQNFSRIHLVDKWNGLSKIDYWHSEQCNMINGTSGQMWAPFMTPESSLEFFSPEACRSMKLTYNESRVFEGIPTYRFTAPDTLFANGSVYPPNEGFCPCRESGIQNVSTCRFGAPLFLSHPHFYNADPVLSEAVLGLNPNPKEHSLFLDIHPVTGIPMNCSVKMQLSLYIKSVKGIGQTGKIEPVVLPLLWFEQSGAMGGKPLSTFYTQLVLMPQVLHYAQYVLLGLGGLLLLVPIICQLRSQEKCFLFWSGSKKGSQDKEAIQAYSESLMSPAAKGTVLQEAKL

outcome, inactive:
CC(C)[C@H](NC(=O)c1ccco1)C(=O)OCC(=O)c1ccc2c(c1)NC(=O)CO2
O=C(C[C@H]1C/C=C\CCC(=O)OC[C@H]2CCCN2C1=O)NCCO
CCOC(=O)N1CCN(CC(O)COC2CC(C)CCC2C(C)C)CC1 (stereo not drawn)
COc1ccc(N2CCN(C(=O)c3cc(=O)[nH]c4ccccc34)CC2)cc1
CC(=O)c1cc(C#N)c(SCc2ccccc2C#N)nc1C
O=C(Nc1ccccc1F)c1ccc2c(c1)CCN2S(=O)(=O)c1ccccc1
O=C(N[C@@H]1C/C=C\C[C@@H](CC(=O)N(CCO)Cc2ccccc2)C(=O)NCCOC1=O)OCC1c2ccccc2-c2ccccc21
CC(C)c1cc(CNC(=O)C2CCC(=O)N(CCc3ccc(Cl)cc3)C2)on1 (stereo not drawn)
Cc1ccc(NC(=O)c2cc(S(=O)(=O)N3CCOCC3)c(Br)s2)cc1
Cc1cc(C)cc(NC(=O)CCc2c(C)nn(-c3ccc(N4CCCCC4)nn3)c2C)c1
COC(=O)C1C(=O)c2c([nH]c(C(=O)OC3CCCC3C)c2C)CC1C (stereo not drawn)
O=C(NC1CCCCC1)C(c1ccc2ncccc2c1)N(Cc1ccco1)C(=O)c1ccc2c(c1)OCCO2 (stereo not drawn)
CN1CCC2CC1c1cc(-c3ccc(C(F)(F)F)cc3)ccc12 (stereo not drawn)
CCOC(=O)C(=O)Nc1nc(-c2ccc3c(c2)CCN3C(=O)C2CC2)c(C)s1
CCc1cc(=O)oc2c3c(cc(OCC(=O)NCc4ccco4)c12)OC(C)(C)CC3
CC[C@@H](C)[C@H](NC(=O)Cc1c(C)c2cc3c(C)c(C)oc3c(C)c2oc1=O)C(=O)O
COc1ccc(OC)c(CCNC(=O)c2ccc3c(c2)N(Cc2ccccc2)CCS3)c1
CCOc1ccc(C(=O)Nc2ccc(S(=O)(=O)N3C[C@@H]4C[C@@H](C3)c3cccc(=O)n3C4)cc2)cc1
CC(=O)Oc1ccc(C(=O)Cc2ccc3ccccc3n2)c(O)c1C
Cc1c(Nc2nc3ccccc3nc2N2CCN(c3ccccc3)CC2)c(=O)n(-c2ccccc2)n1C
Cc1ccc(-c2cc(C(=O)Nc3ccc(S(=O)(=O)Nc4onc(C)c4C)cc3)[nH]n2)c(O)c1
CC[C@H](C)[C@H](NC(=O)c1ccc(Cl)cc1)C(=O)OCC(=O)c1ccc2c(c1)NC(=O)CO2
CCOC(=O)c1[nH]c2c(c1-c1ccccc1)C(=O)CC(c1ccc(Cl)cc1)C2 (stereo not drawn)
CCOc1ccc(NC(=O)CN2CCN(CC(=O)Nc3ccc(OC)cc3)CC2)cc1
Cc1ccc(-c2csc(N3CCN(c4ccc5nc(-c6ccncc6)n(CCN6CCCCC6)c5c4)CC3)n2)cc1
CCN(CC)C(=O)c1cccc(NC(=O)c2cc(C3CC3)nc3c2cnn3C(C)C)c1
O=C(Cc1cccs1)NCCSc1c(-c2ccc(Cl)cc2)[nH]c2ccccc12
COc1ccc(NC(=O)N2CCN(c3nc(-c4cccc(OC)c4)cs3)CC2)cc1
Cc1ccc(NC(=O)CSc2nnc([C@H](C)NC(=O)OC(C)(C)C)o2)c(C)c1
CCC1CCCCN1C(=O)CSc1nnc(-c2ccco2)o1 (stereo not drawn)
COc1cc(NC(=O)c2cc(-n3cnnc3)ccc2Cl)cc(OC)c1
COC(=O)c1c(C)[nH]c(C(=O)C(C)OC(=O)C2CC(=O)N(c3ccc(C)cc3)C2)c1C (stereo not drawn)
CCOC(=O)N1CCC(NC(=O)c2ccc3c(c2)N(Cc2ccc(F)cc2)CCS3)CC1
CCOC(=O)C(C)(C)Sc1nc2c(cnn2-c2ccc(F)cc2)c(=O)[nH]1
O=C1C2CCCN2C(=O)N1CCCN1CCN(c2ccc([N+](=O)[O-])cc2)CC1 (stereo not drawn)
O=C(Nc1ccc(-c2nc3ccccc3o2)cc1)c1cc(-n2cnnc2)ccc1Cl
CC(C)(C)NC(=O)N1CCN(c2ncccc2C(F)(F)F)CC1
COCCOC(=O)c1[nH]c2c(c1C)C(=O)CC(c1ccco1)C2 (stereo not drawn)
